# Assay results reported in PubChem BioAssay AID1508601 (ICCB-Longwood Screening Facility, Harvard Medical School, 2020).
# The campaign covered roughly 5,700 compounds. About 85 (1%) were called active. No stated cut-off is given here; in the data, active means p53-positive nuclei above about 36% (passing the limit was not always enough); inactive means the rest. This excerpt belongs to a sample that is enriched for actives. Peptide text beside a SMILES is read from it. * marks the point of attachment. Cbz = O=C(OCc1ccccc1)*
# Key:
# [1] = nuclear p53 accumulation, HPV+ cells – imaging, p53-positive nuclei imaging, 24 h, 48 h (AID 1508601); settings: 24/48 h
# [2] = target: Cellular tumor antigen p53 (Homo sapiens) (UniProt P04637); assay: as above; settings: 24/48 h, stronger effect = higher value
# Chain of Cellular tumor antigen p53 (Homo sapiens) (P04637 whole entry, looked up): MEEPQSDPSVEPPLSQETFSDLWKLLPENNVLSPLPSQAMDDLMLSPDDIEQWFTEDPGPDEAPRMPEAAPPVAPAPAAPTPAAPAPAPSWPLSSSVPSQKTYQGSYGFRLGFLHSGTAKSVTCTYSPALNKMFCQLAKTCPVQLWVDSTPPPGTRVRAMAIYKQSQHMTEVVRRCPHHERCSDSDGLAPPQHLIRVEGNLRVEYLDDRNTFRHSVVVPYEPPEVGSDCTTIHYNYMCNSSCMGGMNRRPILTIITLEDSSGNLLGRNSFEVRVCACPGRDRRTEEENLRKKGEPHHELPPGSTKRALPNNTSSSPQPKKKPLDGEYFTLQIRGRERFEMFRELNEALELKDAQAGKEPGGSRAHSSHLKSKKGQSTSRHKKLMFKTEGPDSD
# [3] = measured here: cell number at 24 h, Library stock concentration: 10 mM
# [4] = measured here: cell number at 48 h, Library stock concentration: 10 mM
# [5] = Library stock concentration: 10 mM
# [6] = measured here: p53 positive nuclei at 24 h, Library stock concentration: 10 mM
# [7] = measured here: cell number at 24 h, Library stock concentration: 80 uM
# [8] = measured here: cell number at 24 h, Library stock concentration: 400 uM
# [9] = measured here: cell number at 24 h, Library stock concentration: 2 mM
# [10] = measured here: cell number at 48 h, Library stock concentration: 80 uM
# [11] = measured here: cell number at 48 h, Library stock concentration: 400 uM
# [12] = measured here: cell number at 48 h, Library stock concentration: 2 mM
# [13] = Library stock concentration: 80 uM
# [14] = Library stock concentration: 400 uM
# [15] = Library stock concentration: 2 mM
# [16] = measured here: p53 positive nuclei at 24 h, Library stock concentration: 80 uM
# [17] = measured here: p53 positive nuclei at 24 h, Library stock concentration: 400 uM
# [18] = measured here: p53 positive nuclei at 24 h, Library stock concentration: 2 mM
structure (smiles),measurement,setting,value
CC(C)CC(C=O)NC(=O)C(CC(C)C)NC(=O)C(CC(C)C)NC(=O)OCc1ccccc1 (stereo not drawn) (Cbz-Leu-Leu-Leu-aldehyde; configuration not given here),"nuclei count, normalised","[1]; measured here: cell number at 24 h, Library stock concentration: 46 uM",112%
same,"nuclei count, normalised","[1]; measured here: cell number at 24 h, Library stock concentration: 278 uM",112%
same,"nuclei count, normalised","[1]; measured here: cell number at 24 h, Library stock concentration: 1.67 mM",62%
same,"nuclei count, normalised","[1]; measured here: cell number at 24 h, Library stock concentration: 3.33 mM",46.1%
same,"nuclei count, normalised",[1]; [3],59.9%
same,"nuclei count, normalised","[1]; measured here: cell number at 48 h, Library stock concentration: 46 uM",111%
same,"nuclei count, normalised","[1]; measured here: cell number at 48 h, Library stock concentration: 278 uM",104%
same,"nuclei count, normalised","[1]; measured here: cell number at 48 h, Library stock concentration: 1.67 mM",46.9%
same,"nuclei count, normalised","[1]; measured here: cell number at 48 h, Library stock concentration: 3.33 mM",38.7%
same,"nuclei count, normalised",[1]; [4],46.7%
same,"p53-positive nuclei, normalised",[2]; Library stock concentration: 46 uM,-0.152% (inactive)
same,"p53-positive nuclei, normalised",[2]; Library stock concentration: 278 uM,0.0393% (inactive)
same,"p53-positive nuclei, normalised",[2]; Library stock concentration: 1.67 mM,92% (active)
same,"p53-positive nuclei, normalised",[2]; Library stock concentration: 3.33 mM,92% (active)
same,"p53-positive nuclei, normalised",[2]; [5],106% (active)
same,"p53-positive nuclei, normalised","[2]; measured here: p53 positive nuclei at 24 h, Library stock concentration: 46 uM",0.0832%
same,"p53-positive nuclei, normalised","[2]; measured here: p53 positive nuclei at 24 h, Library stock concentration: 278 uM",-0.0262%
same,"p53-positive nuclei, normalised","[2]; measured here: p53 positive nuclei at 24 h, Library stock concentration: 1.67 mM",44.6%
same,"p53-positive nuclei, normalised","[2]; measured here: p53 positive nuclei at 24 h, Library stock concentration: 3.33 mM",87.5%
same,"p53-positive nuclei, normalised",[2]; [6],135%
C=CC(=O)N1CCc2ccc(-n3c(=O)ccc4cnc5ccc(-c6cnn(C)c6)cc5c43)cc21,"nuclei count, normalised",[1]; [7],107%
same,"nuclei count, normalised",[1]; [8],102%
same,"nuclei count, normalised",[1]; [9],74.7%
same,"nuclei count, normalised",[1]; [3],48.5%
same,"nuclei count, normalised",[1]; [10],108%
same,"nuclei count, normalised",[1]; [11],102%
same,"nuclei count, normalised",[1]; [12],84.2%
same,"nuclei count, normalised",[1]; [4],37.4%
same,"p53-positive nuclei, normalised",[2]; [13],-0.0335% (inactive)
same,"p53-positive nuclei, normalised",[2]; [14],-0.203% (inactive)
same,"p53-positive nuclei, normalised",[2]; [15],-0.00288% (inactive)
same,"p53-positive nuclei, normalised",[2]; [5],0.846% (inactive)
same,"p53-positive nuclei, normalised",[2]; [16],-0.0563%
same,"p53-positive nuclei, normalised",[2]; [17],-0.129%
same,"p53-positive nuclei, normalised",[2]; [18],-0.129%
same,"p53-positive nuclei, normalised",[2]; [6],0.0284%
CS(=O)(=O)c1ccc(C(CC2CCCC2)C(=O)Nc2nccs2)cc1 (configuration not stated),"nuclei count, normalised",[1]; [7],117%
same,"nuclei count, normalised",[1]; [8],108%
same,"nuclei count, normalised",[1]; [9],110%
same,"nuclei count, normalised",[1]; [3],109%
same,"nuclei count, normalised",[1]; [10],110%
same,"nuclei count, normalised",[1]; [11],104%
same,"nuclei count, normalised",[1]; [12],100%
same,"nuclei count, normalised",[1]; [4],106%
same,"p53-positive nuclei, normalised",[2]; [13],0.258% (inactive)
same,"p53-positive nuclei, normalised",[2]; [14],0.124% (inactive)
same,"p53-positive nuclei, normalised",[2]; [15],0.01% (inactive)
same,"p53-positive nuclei, normalised",[2]; [5],-0.00666% (inactive)
same,"p53-positive nuclei, normalised",[2]; [16],-0.031%
same,"p53-positive nuclei, normalised",[2]; [17],-0.122%
same,"p53-positive nuclei, normalised",[2]; [18],0.0254%
same,"p53-positive nuclei, normalised",[2]; [6],-0.0737%
